High-throughput results: PubChem, National Center for Advancing Translational Sciences (NCATS)
Tau ThT inhib: blocks human tau fibril formation measured by thioflavin T; P10636; recombinant tau K18 P301L, heparin-induced fibrillization, ThT fluorescence; Potency, µM (series often up to 57.4 µM), most hits filed as inhibitors; 270,000 tested, 2.1% active; note: nearly all actives have a fitted effect of over 55% in size
Target sequence (P10636 561-689 P618L limits assumed): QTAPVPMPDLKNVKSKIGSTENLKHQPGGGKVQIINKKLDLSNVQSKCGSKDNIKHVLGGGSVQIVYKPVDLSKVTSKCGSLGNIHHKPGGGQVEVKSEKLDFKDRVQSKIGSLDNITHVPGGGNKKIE
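Recombinant human tau K18 fragment […] carrying P301L, 15 uM unlabeled plus 0.24 uM Alexa 594-labeled, was fibrillized with 20 uM heparin in 100 mM sodium acetate pH 7 for 6 hr at 37 C; 30 uM ThT fluorescence read after 1 hr.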
Tau FP inhib: blocks human tau fibril formation measured by polarization; K18 P301L tau heparin fibrillization, Alexa594 FP, 6 h; 280,000 tested, 0.39% active; AID 1468; Potency, µM (titrated, usually from 57.7 µM), usual class: inhibitors; note: nearly all actives have a fitted effect of over 55% in size
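Human K18 P301L fragment (15 uM unlabeled plus 0.24 uM Alexa 594-labeled) in 100 mM sodium acetate pH 7 with compound, aggregation induced by 20 uM heparin for 6 hr at 37 C. ThT (30 uM) added for 1 hr, then Alexa 594 FP read.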
TRb SRC2 PPI: disrupts binding of human TR beta to SRC2; P10828; TRbeta-SRC2 peptide binding, fluorescence polarization; receptor liganded with 1 µM T3; Potency, µM (titrated, usually from 106 µM), most hits filed as inhibitors; 280,000 tested, 0.065% active; AID 1469; note: nearly all actives have a fitted effect of over 50% in size
Target sequence (P10828 whole entry, looked up): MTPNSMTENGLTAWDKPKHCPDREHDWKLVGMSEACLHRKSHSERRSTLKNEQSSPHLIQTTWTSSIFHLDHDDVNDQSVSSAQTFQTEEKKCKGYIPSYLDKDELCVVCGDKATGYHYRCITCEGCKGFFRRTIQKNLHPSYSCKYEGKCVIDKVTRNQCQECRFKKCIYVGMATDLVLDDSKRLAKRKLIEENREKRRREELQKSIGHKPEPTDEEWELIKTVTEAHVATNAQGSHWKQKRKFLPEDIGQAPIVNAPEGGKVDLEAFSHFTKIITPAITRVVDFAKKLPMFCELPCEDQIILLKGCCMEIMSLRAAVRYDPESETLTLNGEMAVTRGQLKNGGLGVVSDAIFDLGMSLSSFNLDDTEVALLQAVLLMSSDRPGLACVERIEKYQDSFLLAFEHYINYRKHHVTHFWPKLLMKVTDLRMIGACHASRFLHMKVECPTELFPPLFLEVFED
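Fluorescence polarization of 20 nM Texas Red SRC2 peptide with 0.6 uM human TRb ligand-binding domain, in Tris buffer with 1uM T3 and 5% DMSO. Incubated 5 hr ambient; normalized to unbound and bound controls.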
TR SRC2 fluor cs: Texas Red fluorescence interference in TRb-SRC2 counter-screen | TRb/SRC2 Texas Red total fluorescence interference | Potency, µM (top dose mostly 106 µM) | 280,000 tested, 0.29% active; active = well fitted curve in either direction with a large enough effect; inconclusive = small, poorly fitted or top-dose-only effect
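Flags fluorescent or light-absorbing compounds by total fluorescence, S + 2P, at 555 nm excitation and 632 nm emission. Mixture: 20 nM Texas Red SRC2 peptide, 0.6 uM human TRb LBD, 1 uM T3, 5% DMSO; compound exposure 5 h at ambient temperature.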
Tau fluor counter: counter-screen for tau fibril formation inhibitors | tau K18 P301L Alexa594 fluorescence, heparin fibrillization | Potency, µM (series often up to 57.7 µM) | 280,000 tested, 0.93% active | AID 1463; note: nearly all actives have a fitted effect of over 55% in size
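Human tau K18 P301L (15 uM unlabeled, 0.24 uM Alexa 594-labeled) in 100 mM sodium acetate pH 7 with 20 uM heparin, 6 hr at 37 C. ThT 30 uM added, 1 hr ambient; Alexa 594 FP and total fluorescence read at 555/632 nm.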
Each line names hits and unclear results; the compound was inactive in the other large screens; ! = not confirmed by another sample; [ ] = remark or other dose. Rows were chosen to be rich in hits. Some 3% of all compounds tested hit in one or more screens of this group. Unless noted, calls come from the whole dose curve; as a rule, active = well fitted curve in the direction sought with a large enough effect; inconclusive = small, poorly fitted or top-dose-only effect, or another doubt; inactive = no such curve, though single readings can be large; an effect the other way counts as inactive or inconclusive.

CCOc1ccc(N2CSC3=C(C#N)C(c4ccco4)CC(=O)N3C2)cc1 (stereo unspecified)	Tau ThT inhib 14µM, Tau FP inhib inconclusive, Tau fluor counter inconclusive
CC(=O)c1c(C)c([N+](=O)[O-])c(C(C)(C)C)c([N+](=O)[O-])c1C	none (no result: Tau ThT inhib, Tau FP inhib, Tau fluor counter)
O=C(Nc1nnc(COc2ccc(Cl)cc2)s1)c1ccco1	Tau ThT inhib 31.6µM, Tau FP inhib inconclusive
COc1ccc(C2/C=C\CN(CC3CC3)C(Cc3ccccc3)C(=O)N2Cc2ccc(F)cc2)cc1 (stereo unspecified)	none (no result: Tau ThT inhib, Tau FP inhib, Tau fluor counter)
CN1CCN(c2ccc(NC(=O)c3cccc(OCc4ccccc4)c3)cc2)CC1	Tau ThT inhib inconclusive, Tau FP inhib inconclusive, Tau fluor counter 14µM[quencher]
COc1ccc(N2CCN(C(=O)c3cc4cc5ccc(Cl)cc5nc4o3)CC2)cc1	none
COc1ccc(Cc2nc3ccc(C(=O)NCCc4ccc(Cl)cc4)cc3o2)cc1	none
CCOC(=O)C1=C(C)NC(=O)CC1c1cc2c(cc1[N+](=O)[O-])OCO2 (stereo unspecified)	Tau ThT inhib 22µM, Tau FP inhib inconclusive, TRb SRC2 PPI inconclusive, TR SRC2 fluor cs inconclusive, Tau fluor counter inconclusive
CCCCCCCC(=O)Oc1c(Br)cc(C#N)cc1Br	none (no result: Tau ThT inhib, Tau FP inhib, Tau fluor counter)
Cc1ccc(C)c(NC(=O)C(c2ccccc2)N2Cc3ccccc3C2=O)c1 (stereo unspecified)	TR SRC2 fluor cs 100µM[quencher]
COc1cccc(C(=O)c2cn(CC(=O)NCc3ccccc3)c3nc(C)ccc3c2=O)c1	none
CCOc1ccc(/C=N/NC(=O)c2ccc(Cn3cc([N+](=O)[O-])cn3)o2)cc1	none
Cc1ccc(-c2noc(-c3cccnc3N(C)Cc3ccc(Cl)cc3)n2)cc1	none
Cc1cc(C)nc(NS(=O)(=O)c2ccc(NC(=O)Nc3ccccc3F)cc2)n1	none
CCCCc1nnc(NC(=O)C2CC(=O)N(c3ccc4c(c3)OCCO4)C2)s1 (stereo unspecified)	none
O=C1OC(NC(=O)c2ccccc2)C(n2cc(CO)nn2)=C1Cl (stereo unspecified)	Tau ThT inhib 7.08µM, Tau FP inhib inconclusive
Nc1cc(C(=O)O)c(N)c2c1C(=O)c1ccccc1C2=O	Tau ThT inhib 4.5µM, Tau FP inhib 20µM, TRb SRC2 PPI 40µM, TR SRC2 fluor cs 45µM[fluorescent], Tau fluor counter inconclusive
O=S(=O)(/C(=C/c1ccc(C(F)(F)F)cc1)c1nc2ccccc2[nH]1)c1ccccc1	Tau ThT inhib 28µM, Tau FP inhib inconclusive
COc1cc(-c2nc3ccccn3c2/N=C/c2ccc(F)cc2)ccc1O	Tau ThT inhib inconclusive
C(=N\Nc1nc2ccccc2[nH]1)/c1ccc2c(c1)OCCO2	Tau ThT inhib 4µM, Tau fluor counter inconclusive
CC(C)c1ccc(/C=C(\c2nc3ccccc3[nH]2)S(=O)(=O)c2ccccc2)cc1	none
CCn1cc(/C=C/C(=O)Nc2ccc(C)cc2Br)cn1	none
COCCCNC(=O)c1c(NC(=O)Cc2coc3cc(C)cc(C)c23)sc2c1CCCC2	none
CC1=C(C(=O)Nc2ccc(C)cc2Cl)C2(CCCCC2)OC1=O	TR SRC2 fluor cs 0.0056µM[quencher]
CC(C)CCn1c(O)c(N=Nc2ccccn2)c2ccccc21	Tau ThT inhib inconclusive
CCN1CCN(c2ccc(NC(=O)c3cccc(OCc4ccccc4)c3)cc2)CC1	none
Cc1[nH]nc(Nc2ccc(Br)cc2)c1[N+](=O)[O-]	Tau ThT inhib 6.3µM
O=[N+]([O-])c1c(NCCCO)cc(SCc2ccco2)c2nonc12	Tau ThT inhib 7.9µM, Tau FP inhib inconclusive, Tau fluor counter inconclusive
Fc1cccc(-n2ncc3c2ncn2nc(COc4ccc(Cl)cc4)nc32)c1	Tau ThT inhib inconclusive
Cc1ccc(-n2c(=O)[nH]c3sc4c(c3c2=O)CCNC4)cc1C	Tau FP inhib inconclusive
O=C(O)c1cc(Br)ccc1NN=C1CCCCC1	Tau ThT inhib 20µM
Cc1cccc(C)c1-n1c(C)cc(/C=N\Nc2ccc([N+](=O)[O-])cn2)c1C	Tau ThT inhib 5µM, Tau FP inhib inconclusive, Tau fluor counter inconclusive
COc1cc(/C=N/NC(=O)c2cncc(Br)c2)cc([N+](=O)[O-])c1O	Tau ThT inhib 13µM
CCCCN(C)CCCNC(=O)Cn1ncc2c3ccccc3n(Cc3cccc(Cl)c3)c2c1=O	none
O=C1Nc2ccc(Br)cc2/C1=C/C(=O)c1ccc2c(c1)OCO2	Tau ThT inhib 25µM, Tau fluor counter inconclusive
Cc1ccc(S(=O)(=O)N(C(=O)c2ccncc2)c2ccc(OC(=O)c3ccncc3)c3ccccc23)cc1	Tau ThT inhib 25µM, Tau FP inhib inconclusive, Tau fluor counter inconclusive
CC(=O)Nc1ccc(N2CCCC2)cc1	Tau ThT inhib 28µM, Tau FP inhib inconclusive, Tau fluor counter inconclusive
CC1(C)OC(C)(C)/C(=C/Nc2ccc(O)cc2)C1=O	Tau ThT inhib 14.1µM, Tau FP inhib inconclusive, Tau fluor counter inconclusive
COc1ccccc1N/C=C/c1onc(C)c1[N+](=O)[O-]	Tau ThT inhib inconclusive
Cc1nc2ccccn2c1-c1csc(Nc2cccc(O)c2)n1	none
N#CSCC(=O)c1cccc2ccccc12	Tau ThT inhib 25.1µM, Tau FP inhib inconclusive
Cc1c(NC(=O)/C(C#N)=C/c2ccc(-c3ccc(Cl)cc3)o2)c(=O)n(-c2ccccc2)n1C	Tau ThT inhib 14µM
CC(=O)OCC(NC(=O)C(Cc1ccccc1)NC(=O)OC(C)(C)C)C1OC(n2cc(F)c(=O)[nH]c2=O)C(OC(C)=O)C1OC(C)=O (stereo unspecified)	none (no result: Tau ThT inhib, Tau FP inhib, Tau fluor counter)
N#CC1=C(N)Oc2n[nH]c(-c3cccs3)c2C1c1cccs1 (stereo unspecified)	Tau ThT inhib 28µM, Tau fluor counter inconclusive
O=C1c2ccccc2C2=Nc3ccccc3SC(c3cccc(F)c3)C12 (stereo unspecified)	Tau ThT inhib 13µM, Tau FP inhib inconclusive, Tau fluor counter 13µM[quencher]
COc1cccc(COC(=O)c2ccc(-c3nnn(Cc4ccccc4)n3)cc2)c1	TRb SRC2 PPI inconclusive
Oc1ccc(/C(Cc2ccccn2)=N\Nc2ccccc2)c(O)c1	Tau ThT inhib inconclusive, Tau fluor counter 11µM[quencher]
COc1ccc(/C=N/NC(=O)c2nn(-c3ccc(Cl)cc3)c(=O)c3c(N)scc23)cc1	Tau ThT inhib 10µM, Tau FP inhib inconclusive, Tau fluor counter inconclusive
CN(C)c1ncnc2c1NC1=C(S2)C(=NCCCC(=O)O)CC(C)(C)C1	Tau ThT inhib 10µM, Tau FP inhib inconclusive
Cc1cc(C(=O)N/N=C/c2cc(Cl)cc([N+](=O)[O-])c2O)n[nH]1	Tau ThT inhib 12.6µM, Tau fluor counter inconclusive
CC1=C(C(=O)OC2CCCC2)C(c2ccccc2C(F)(F)F)CC(=O)N1 (stereo unspecified)	none
CCOc1ccccc1NC(=O)CSc1ccc2nnc(CCNS(=O)(=O)c3ccccc3)n2n1	none
